These results are taken from PubChem BioAssay AID1851 (National Center for Advancing Translational Sciences (NCATS), 2009).

In all, about 16,000 compounds went through this assay and about 5,100 (32%) were called active. About 25% were inconclusive and are not listed. The list shows a part of the results. Unmarked numbers belong to inactive results. Calls come from the whole dose curve; as a rule, active = well fitted curve in the direction sought with a large enough effect; inconclusive = small, poorly fitted or top-dose-only effect, or effect the other way; inactive = no such curve, though single readings can be large or run the other way.
% is set by controls: 0 for no effect and ±100 for the full control effect.

The target in the assay is Cytochrome P450 3A4 (Homo sapiens) (UniProt P08684). Nature of the assay: Cytochrome panel assay with activity outcomes. The settings on record: recombinant CYP, pro-luciferin dealkylation, luminescence, p450-cyp3a4; series mostly up to 57.1 µM.
Sequence of Cytochrome P450 3A4 (Homo sapiens) (P08684 whole entry, looked up): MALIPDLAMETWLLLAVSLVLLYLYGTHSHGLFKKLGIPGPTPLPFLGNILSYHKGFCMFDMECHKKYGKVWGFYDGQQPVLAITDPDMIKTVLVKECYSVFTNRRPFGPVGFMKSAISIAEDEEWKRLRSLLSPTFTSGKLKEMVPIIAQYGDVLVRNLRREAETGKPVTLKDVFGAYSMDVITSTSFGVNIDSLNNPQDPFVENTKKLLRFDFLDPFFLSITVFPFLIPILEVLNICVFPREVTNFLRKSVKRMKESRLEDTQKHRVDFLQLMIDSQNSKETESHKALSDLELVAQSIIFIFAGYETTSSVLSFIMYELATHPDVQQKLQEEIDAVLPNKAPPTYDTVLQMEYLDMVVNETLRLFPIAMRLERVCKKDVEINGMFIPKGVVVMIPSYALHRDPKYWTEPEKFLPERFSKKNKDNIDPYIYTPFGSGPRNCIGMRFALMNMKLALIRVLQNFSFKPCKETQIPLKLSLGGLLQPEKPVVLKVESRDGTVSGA
In the case of `Cc1noc(C)c1-c1nccc(NCc2cccs2)n1`, the half-maximal activity concentration (AC50) (commonly the concentration giving half of the maximal activity seen) is 15.8 µM (active). The same measure, in the same setting: next, `CCOc1ccccc1Oc1coc2cc(OC)ccc2c1=O`: “inactive”. The same measure, in the same setting: in the case of `COc1ccccc1CN1CCC2(CC1)CCN(C(C)=O)CC2` it was “inactive”; in that of `COc1ccc(NC(=O)CSc2nc3ccccc3c(=O)n2CCC(=O)N2CCCCC2)cc1`, 2 µM (active). Still for that read-out and setting: in the case of `COc1ccc(CNC(=O)C2CC(c3ccc(OC)cc3)=NO2)cc1` (configuration not stated) it was “inactive”. As for `CS(=O)(=O)N1CCN(c2ccccc2NC(=O)c2ccc(Br)o2)CC1`, the half-maximal activity concentration (AC50) was 15.8 µM (active). With `COc1ccc2c3c([nH]c2c1)[C@H]1C[C@@H]2[C@@H](C[C@@H](O)[C@H](OC)[C@H]2C(=O)O)CN1CC3`, the activity, negative = inhibition is -4.43% [at 11.4 µM].

As to `O=C(NNC(=O)c1ccncc1)c1ccncc1`, the activity, negative = inhibition is -9.5% [at 11.4 µM].

On to `O=C(c1cc(C(F)(F)F)cc(C(F)(F)F)c1)N1CCC2(CC1)CN(c1ncccn1)C2`, for which the AC50 result is “inactive”. Same read-out and setting: next, `O=C(c1ccco1)N1CCC2(CCCN(Cc3ccncc3)C2)CC1`: 5.01 µM (active). On to `COCCn1c(=O)c(-c2ccc(F)cc2)nc2cnc(N(C)C)nc21`, for which the AC50 entry was “inactive”. Still for that read-out and setting: next, `COC(=O)C1=C(C)NC2=C(C(=O)CCC2)C1c1cn(Cc2ccc(Cl)cc2Cl)nc1-c1ccccc1` (configuration not stated): 2.51 µM (active); `COc1ccc(-n2c(=O)c(-c3cccs3)nc3cncnc32)cc1`: “inactive”; `C[N+]1(C)CCC(OC(=O)C(c2ccccc2)c2ccccc2)CC1`: “inactive”.

As for `COc1ccc(NC(=O)N2CCCC3(CCNCC3)C2)cc1`, the half-maximal activity concentration (AC50) was 25.1 µM (active). Same read-out and setting: in the case of `COCC(=O)N1CCC2(CC1)CCN(c1ccccn1)CC2` it was “inactive”; in that of `C[C@@](N)(Cc1ccc(O)cc1)C(=O)O`, “inactive”; in that of `CN(C)c1ncc2nc(CCc3ccccc3)c(=O)n(Cc3cccs3)c2n1`, 10 µM (active). For the molecule `CCC(Sc1nc2cc3c(cc2c(=O)n1Cc1ccco1)OCO3)C(=O)Nc1ccccc1OC` (configuration not stated), the concentration at half-maximal activity (AC50) was 1.58 µM (active). As for `FC(F)(F)c1ccccc1-c1cc(NCCN2CCOCC2)ncn1`, the AC50 result was “inactive”.

For `O=C1NCCCC1C(=O)Nc1ccccc1C(F)(F)F` (configuration not stated), the AC50 entry was “inactive”. On the same count and under the same terms, next, `CNc1cnn(-c2ccccc2)c(=O)c1Cl`: “inactive”. Consider `Cc1cc(NC(=O)Nc2ccc3c(ccn3C)c2)sn1`, for which the AC50 is 12.6 µM (active).

In the case of `COC(=O)c1ccc(NC(=O)C2CCCCC2C(=O)O)cc1` (configuration not stated), the AC50 entry is “inactive”. On the same count and under the same terms, next, `O=C(N=NC(=O)c1ccc2c(O)n(C3CCCCC3)c(O)c2c1)c1cccnc1`: 11.2 µM (active); `Cc1cccc2cc(CN(Cc3ccccc3)C(=O)c3cccc(F)c3)c(Cl)nc12`: 8.91 µM (active); `CN1CCC(n2[nH]c(-c3ccccc3)c(Cc3ccccc3)c2=O)CC1`: 3.98 µM (active). As to `C[N+](C)(CCCOc1ccccc1)c1ccccc1`, the AC50 result was “inactive”.

Turning to `CCN(CC)CCc1nc(-c2ccccc2)no1`, the AC50 entry is “inactive”.

Consider `COc1ccc(CC(=O)Nc2ccc(-c3nnc(-c4ccccc4)o3)cc2)cc1`, for which the AC50 entry was “inactive”.

For the molecule `C[C@@H]1C[C@H](OC(=O)[C@@H](O)c2ccccc2)CC(C)(C)N1C`, the activity, negative = inhibition is -14.4% [at 25.6 µM]. Consider `CCNc1nc(NCC)nc(N(C)N)n1`, for which the AC50 entry is “inactive”.
